Several values for one entry are separate records, joined by “and”; a condition that tells them apart may be missing. Identical values can stand only once. Compounds without any hit were thinned out: in the full panel of roughly 83,000, 20% have a hit.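 Treatment: one concentration, 48 hours, 96-well format. Scoring: percent growth, with anything below 10 considered active.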 Activity calls are given as the source filed them.
test system: TK-10 renal; assay: NCI-60 one-dose screen, 48 h (100 = growth as untreated, 0 = no growth, -100 = all killed); conditions: 10 µM unless noted

Q: `O=C1N(c2ccccc2)N=C2c3ccncc3C3=NN(c4ccccc4)C(=O)C123` (stereo not given) was tested. Which growth did it give?
A: Its growth is 70.4% [100 µM] (inactive) and -59.4% [100 µM] (active).

Q: `CCC/C(Cl)=N\OC(=O)Nc1ccc(F)cc1` was tested. Which growth did it give?
A: The growth was -100% [100 µM] (active).

Q: Which growth does the source give for `Cc1ccnc2[nH]c(-c3ccc(F)cc3)cc(=O)c12` here?
A: Its growth is 66.3% [100 µM] (inactive) and 16.9% [100 µM] (inactive).

Q: `CC#CC#C/C=C1\C=CC2(OC=CC2OC(C)=O)O1` (stereo not given) was tested. Which growth did it give?
A: The growth was -20.2% [100 µM] (active) and -81% [100 µM] (active).

Q: With `CC1(C)CCCC(C)(C2CCC3(C)C2C(O)CC2C4(C)CCC(O)C(C)(C)C4C(O)CC23C)O1` (stereo not given) as the compound, how does the growth read?
A: Its growth is 4.11% [100 µM] (active) and -96.5% [100 µM] (active).

Q: Which growth does the source give for `Oc1ccc(/C=C/c2cc(O)cc3c2C(c2cc(O)cc(O)c2)C(c2ccc(O)c(O)c2)O3)cc1` (stereo not given) here?
A: The growth was -15.5% [100 µM] (active) and -12.5% [100 µM] (active).

Q: `COc1cc2c(cc1O)Cc1c-2[n+](C)cc2cc(OC)c(OC)cc12` was tested. Which growth did it give?
A: The growth was 89.2% [100 µM] (inactive) and 4.86% [100 µM] (active).

Q: With `CCOC(=O)/C(C#N)=C(/NNc1ccccc1)c1ccncc1C(=O)O` as the compound, how does the growth read?
A: Its growth is 79.5% [100 µM] (inactive) and -58% [100 µM] (active).

Q: For `Cc1ccc(/C=N/Nc2ccc3ccccc3n2)s1`, which growth is on record?
A: Its growth is 50.5% [100 µM] (inactive) and 7.78% [100 µM] (active).

Q: How did the growth turn out when `CC12CCC3c4cc(Br)c(O)c(Br)c4CCC3C1CCC2O` (stereo not given) was run?
A: Its growth is 12.2% [100 µM] (inactive) and -95.7% [100 µM] (active).
